DT40 TDP1 no CPT: qHTS for Inhibitors of human tyrosyl-DNA phosphodiesterase 1 (TDP1): qHTS in cells in absence of CPT. DT40 Tdp1-/- hTDP1 cells, no CPT, ATP luminescence, 48 h. Potency, µM (top dose mostly 46.2 µM), without a hit: at the top dose activity change, negative = growth inhibition, usual class: inhibitors. hit rate 15% among 420,000. AID 686978, 2013; further: potency means the concentration at half of the fitted maximal effect; nearly all actives have a fitted effect of over 55% in size
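Camptothecin absent (DMSO only). Human TDP1-complemented DT40 knockout cells, 400 cells/well, 37 °C for minimum 48 hr; ATP measured via CellTiter-Glo, 30 min dark incubation, luminescence.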
IL-1B inflam inh: qHTS for Inhibitors of Inflammasome Signaling: IL-1-beta AlphaLISA Primary Screen; THP-1 LPS/ATP IL-1B secretion, AlphaLISA, 16 h; hits give low values; activity change, % at 57.5 µM; hit rate 4.7% among 360,000; in the data active means activity change below about -50%; inconclusive means mostly about -30% to -49%
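Secreted IL-1B measured by AlphaLISA bead assay after 16 h compound exposure of THP-1 cells; compounds (final up to 57.5 uM) added 1 h before LPS (250 ng/mL) and ATP (1.25 mM) stimulation; lower signal means less secretion.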
TDP1 cell CPT: qHTS for Inhibitors of human tyrosyl-DNA phosphodiesterase 1 (TDP1): qHTS in cells in presence of CPT | chicken DT40 Tdp1-/-;hTDP1 cells + 20 nM CPT, ATP luminescence, 48 h | Potency, µM (series often up to 46.2 µM), for the others: at the highest dose activity change, negative = growth inhibition, usual class: inhibitors | hit rate 12% among 420,000; further: potency means the concentration at half of the fitted maximal effect; nearly all actives have a fitted effect of over 55% in size
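Chicken DT40 Tdp1-/- cells stably complemented with human TDP1 were seeded at 400 cells/well in medium containing 20 nM camptothecin, exposed to pin-transferred compounds, and grown at 37 °C for at least 48 hr. Viability was read as ATP luminescence.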
HT1080 IDH1KD tx: qHTS for induction of synthetic lethality in tumor cells producing 2HG: qHTS for the HT-1080-IDH1KD cell line. AID 686971, 2013. hit rate 2% among 360,000. Potency, µM (top dose mostly 46.1 µM), for inactives: at the highest dose activity, negative = toxicity, actives largely listed as cytotoxic. HT-1080 IDH1 knockdown viability, ATP luminescence, 48 h;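 further: potency means the concentration at half of the fitted maximal effect; 0% = DMSO wells and -100% = cell-free medium wells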
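CellTiter-Glo luminescence after 48 h compound exposure at 37 degrees C of IDH1-knockdown HT-1080 cells in 5% FBS RPMI. %Activity scaled between DMSO wells and cell-free media wells, with curves fitted and assigned curve classes.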
HT1080NT lethal: qHTS for induction of synthetic lethality in tumor cells producing 2HG: qHTS for the HT-1080-NT fibrosarcoma cell line | hit rate 1.6% among 360,000 | HT-1080-NT fibrosarcoma viability, CellTiter-Glo ATP luminescence, 48 h | AID 686970, 2013 | Potency, µM (top dose mostly 46.1 µM), without a hit: top-dose activity, negative = less viability, actives largely listed as cytotoxic;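 further: NT is the 2HG producing partner of a matched IDH1 knockdown line; potency means the concentration at half of the fitted maximal effect; 0% = DMSO-treated cells and -100% = media-only wells without cells; nearly all actives have a fitted effect of over 55% in size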
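HT-1080-NT fibrosarcoma cells (2HG-overproducing), 750 cells/well in RPMI with 5% FBS, dosed after 2 h and incubated 48 h at 37C. CellTiter-Glo luminescence normalized to DMSO and no-cell wells; concentration-response curves fitted and classed.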
Starred values were filed as active, the others as inactive; [ ] = remark or other dose. A selection: hits, their analogues and other compounds. The true share with any hit is near 19%. Unless noted, the call rests on the fitted dose curve; in most records, active means well fitted curve in the direction sought with a large enough effect; inconclusive means small, poorly fitted or top-dose-only effect, or another doubt; inactive means no such curve, though single readings can be large; an effect the other way counts as inactive or inconclusive. Unless noted, on the % scale 0 is the no-effect control and ±100 the full control effect.

What do the screens show for `COc1ccc(Nc2cc(C(=O)NCc3cccs3)c3ccccc3n2)cc1`?
DT40 TDP1 no CPT: -14.0%; TDP1 cell CPT: 1.7%

Results for COc1ccccc1NS(=O)(=O)c1ccc2ccccc2c1 ?
DT40 TDP1 no CPT: -2.8%; IL-1B inflam inh: 15.2; TDP1 cell CPT: -18.8%; HT1080 IDH1KD tx: -1.0%; HT1080NT lethal: 2.7%

What do the screens show for `Cc1cc(C(=O)CCC(=O)N(C)CC2COc3ccccc3O2)c(C)s1` (configuration not stated)?
DT40 TDP1 no CPT: inconclusive; IL-1B inflam inh: 18.0; TDP1 cell CPT: inconclusive; HT1080 IDH1KD tx: 0.2%; HT1080NT lethal: -6.1%

How did Cc1ccc(N2C(=O)N(CC(=O)Nc3ccc(F)c(F)c3)C(=O)C2C)cc1 (configuration not stated) do in these assays?
DT40 TDP1 no CPT: -11.6%; IL-1B inflam inh: inconclusive; TDP1 cell CPT: inconclusive; HT1080 IDH1KD tx: 10.4%; HT1080NT lethal: 9.9%

What do the screens show for `Cc1ccc(C(=O)NCC(c2cccs2)S(=O)(=O)c2cccs2)cc1C` (configuration not stated)?
DT40 TDP1 no CPT: 20.6µM*; TDP1 cell CPT: 11.6µM*

How did CCOC(=O)C1(Cc2cccc(OC)c2)CCN(CC=C(C)C)CC1 do in these assays?
DT40 TDP1 no CPT: 16.4µM*; IL-1B inflam inh: -13.2; TDP1 cell CPT: inconclusive; HT1080 IDH1KD tx: 7.1%; HT1080NT lethal: -2.2%

Results for Cc1cc2c(cc1S(=O)(=O)N(C)CC(=O)Nc1cccc(C#N)c1)OCC(=O)N2 ?
DT40 TDP1 no CPT: -18.0%; TDP1 cell CPT: 3.6%

What do the screens show for `Cc1ccc(C(=O)NCC(C)NC(=O)c2ccc(C)c([N+](=O)[O-])c2)cc1[N+](=O)[O-]` (configuration not stated)?
DT40 TDP1 no CPT: 14.6µM*; IL-1B inflam inh: -19.9; TDP1 cell CPT: inconclusive; HT1080 IDH1KD tx: -3.7%; HT1080NT lethal: 2.9%

Results for C#CCOc1ccc(/C=C2\SC(=S)N(Cc3cccnc3)C2=O)cc1 ?
DT40 TDP1 no CPT: 4.61µM*; IL-1B inflam inh: 6.2; TDP1 cell CPT: 3.26µM*; HT1080 IDH1KD tx: inconclusive; HT1080NT lethal: -1.8%

How did CN1CCN(c2ccc(CNS(=O)(=O)Cc3ccc(Cl)cc3)cc2)CC1 do in these assays?
DT40 TDP1 no CPT: 16.4µM*; IL-1B inflam inh: 18.9; TDP1 cell CPT: inconclusive; HT1080 IDH1KD tx: 10.7%; HT1080NT lethal: 25.6%

How did O=C(CCn1cccn1)N1CCCC(N2CCN(c3cccc(Cl)c3)CC2)C1 (configuration not stated) do in these assays?
DT40 TDP1 no CPT: -17.7%; IL-1B inflam inh: 34.3; TDP1 cell CPT: 1.2%; HT1080 IDH1KD tx: 8.9%; HT1080NT lethal: 6.1%

What do the screens show for `Cc1cccc(CNC(=O)c2ccc3nc(Cc4ccccc4)oc3c2)c1`?
DT40 TDP1 no CPT: 23.1µM*; TDP1 cell CPT: 20.6µM*

What do the screens show for `O=C(CNC(=S)N(Cc1ccccc1)Cc1cccnc1)NC1CCCC1`?
DT40 TDP1 no CPT: -29.6%; IL-1B inflam inh: -9.4; TDP1 cell CPT: -19.5%; HT1080 IDH1KD tx: 0.5%; HT1080NT lethal: -3.1%

How did CCCCC[C@H](C)N1C[C@H](COCc2ccccc2)Oc2cc(N3CC[C@@H](N(C)C)C3)ccc2S1(=O)=O do in these assays?
DT40 TDP1 no CPT: inconclusive; IL-1B inflam inh: -63.6*; TDP1 cell CPT: inconclusive; HT1080 IDH1KD tx: 16.4µM*; HT1080NT lethal: 20.6µM*

High-throughput results from PubChem.
